Source: PubChem BioAssay (NCATS)
Values joined by “and” are separate entries in the source; they are usually repeats but may differ in a detail not shown here. Identical values can stand only once. Results filed as inconclusive are left out. A call without a number means that no potency is given here. Active and inactive are the calls of the source. Unless noted, calls follow the shape of the full dose curve.

Key:
[1] = Cell Viability - NIH 3T3 (AID 541; active = well fitted curve in the direction sought with a large enough effect; an effect the other way counts as inactive or inconclusive; also: nearly all actives have a fitted effect of over 25% in size; also: potency is read from the fitted curve at half-maximal effect); conditions: NIH 3T3 cell viability, qHTS; activity change, negative = cytotoxicity: at 92.2 µM (top of the series)
In short: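 Luminescent ATP signal (CellTiter-Glo) served as the viability read-out after NIH 3T3 cells were exposed to compounds over a concentration range for 40 hr at 37 °C. Hill-equation modelling of concentration-response data gave AC50.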

[2] = molecular target: Estrogen receptor (Homo sapiens) (UniProt P03372); experiment: qHTS assay for small molecule agonists of estrogen receptor alpha signaling (AID 588514); also: nearly all actives have a fitted effect of over 70% in size
Estrogen receptor (Homo sapiens), sequence (P03372 whole entry, looked up): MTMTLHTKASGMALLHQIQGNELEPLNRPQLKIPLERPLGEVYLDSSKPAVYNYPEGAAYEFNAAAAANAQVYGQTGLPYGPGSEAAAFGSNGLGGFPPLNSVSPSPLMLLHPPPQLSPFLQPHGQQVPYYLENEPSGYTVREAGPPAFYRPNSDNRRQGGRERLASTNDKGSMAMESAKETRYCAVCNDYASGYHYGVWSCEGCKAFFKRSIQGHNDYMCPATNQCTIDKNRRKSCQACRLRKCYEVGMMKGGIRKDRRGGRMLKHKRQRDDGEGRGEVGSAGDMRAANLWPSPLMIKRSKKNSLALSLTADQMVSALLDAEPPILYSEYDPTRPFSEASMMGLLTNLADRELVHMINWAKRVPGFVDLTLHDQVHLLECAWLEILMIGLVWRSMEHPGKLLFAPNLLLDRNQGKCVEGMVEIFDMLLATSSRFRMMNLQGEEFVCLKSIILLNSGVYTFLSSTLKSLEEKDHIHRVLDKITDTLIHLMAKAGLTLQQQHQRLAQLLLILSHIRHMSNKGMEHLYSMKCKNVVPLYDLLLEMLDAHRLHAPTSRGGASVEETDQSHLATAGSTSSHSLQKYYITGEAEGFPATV
In short: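 Cells were plated at 5000/well, incubated 4 hrs at 37 C, dosed with compound titration series, incubated 18 hrs at 37 C, loaded with CCF4 dye for 2 hrs at RT, then fluorescence was read.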

[3] = molecular target: Glucocorticoid receptor (Homo sapiens) (UniProt P04150); experiment: qHTS assay for small molecule agonists of glucocorticoid receptor signaling (AID 588532; active = well fitted curve in the direction sought with a large enough effect in the signal ratio, with a control signal flat; the % refers to the signal ratio); conditions: HeLa MMTV-bla, beta-lactamase ratio, agonist, 18 h; stronger effect = higher value; percent of dexamethasone control, DMSO zero
Glucocorticoid receptor (Homo sapiens), sequence (P04150 whole entry, looked up): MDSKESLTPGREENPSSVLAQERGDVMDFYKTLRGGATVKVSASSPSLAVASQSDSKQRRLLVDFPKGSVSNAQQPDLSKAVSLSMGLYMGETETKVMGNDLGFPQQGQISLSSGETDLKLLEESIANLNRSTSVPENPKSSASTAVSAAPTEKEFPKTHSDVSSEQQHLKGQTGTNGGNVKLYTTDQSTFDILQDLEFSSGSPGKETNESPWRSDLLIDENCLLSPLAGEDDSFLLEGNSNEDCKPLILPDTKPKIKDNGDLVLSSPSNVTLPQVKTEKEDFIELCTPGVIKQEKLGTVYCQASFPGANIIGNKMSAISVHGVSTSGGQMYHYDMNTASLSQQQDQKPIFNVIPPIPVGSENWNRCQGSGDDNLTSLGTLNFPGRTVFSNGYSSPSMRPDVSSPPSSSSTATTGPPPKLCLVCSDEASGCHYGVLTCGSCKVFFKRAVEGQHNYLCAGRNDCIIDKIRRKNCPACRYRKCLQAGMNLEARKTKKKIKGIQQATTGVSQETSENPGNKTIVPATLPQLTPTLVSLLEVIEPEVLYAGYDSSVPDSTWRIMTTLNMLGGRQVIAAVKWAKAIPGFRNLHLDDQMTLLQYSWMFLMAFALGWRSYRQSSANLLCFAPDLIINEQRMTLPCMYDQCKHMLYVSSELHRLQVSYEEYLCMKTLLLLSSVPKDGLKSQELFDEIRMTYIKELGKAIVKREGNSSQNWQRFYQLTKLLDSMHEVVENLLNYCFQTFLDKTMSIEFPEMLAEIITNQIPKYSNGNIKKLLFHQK
In short: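 Agonist-mode qHTS: GRE-driven beta-lactamase in HeLa cells exposed 18 h to titrated compounds (up to 92 uM), then CCF4 ratio read after 2 h at RT; Hill-fitted EC50, efficacy relative to 0.1 uM dexamethasone.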

[4] = molecular target: Glucocorticoid receptor (Homo sapiens) (UniProt P04150); experiment: qHTS assay for small molecule antagonists of glucocorticoid receptor signaling (AID 588533; active = well fitted inhibition curve with a large enough effect in the signal ratio, with a control signal flat, not every such curve was filed as active; the % refers to the signal ratio;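 also: cells stimulated with 2 nM dexamethasone as agonist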)
In short: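 Antagonist-mode qHTS: compound titrations added to GRE-bla HeLa cells, then dexamethasone 2 nM final; 18 h, 37 C. CCF4 FRET fluorescence normalized to dexamethasone and DMSO; IC50 from Hill fit.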

[5] = molecular target: Peroxisome proliferator-activated receptor delta (Homo sapiens) (UniProt Q03181); experiment: qHTS assay for small molecule agonists of peroxisome proliferator-activated receptor delta signaling (AID 588534)
Peroxisome proliferator-activated receptor delta (Homo sapiens), sequence (Q03181 whole entry, looked up): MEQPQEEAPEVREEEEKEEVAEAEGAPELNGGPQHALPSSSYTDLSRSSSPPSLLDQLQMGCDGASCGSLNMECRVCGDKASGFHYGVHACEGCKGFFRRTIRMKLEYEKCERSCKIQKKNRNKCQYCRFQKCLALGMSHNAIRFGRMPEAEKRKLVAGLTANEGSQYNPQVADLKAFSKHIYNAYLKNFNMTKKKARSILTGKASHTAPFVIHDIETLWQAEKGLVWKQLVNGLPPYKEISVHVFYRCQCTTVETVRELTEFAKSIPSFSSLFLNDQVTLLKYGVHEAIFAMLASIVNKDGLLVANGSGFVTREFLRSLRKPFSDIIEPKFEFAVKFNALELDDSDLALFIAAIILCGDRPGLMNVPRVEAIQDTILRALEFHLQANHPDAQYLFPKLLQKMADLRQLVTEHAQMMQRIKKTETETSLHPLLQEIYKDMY
In short: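 Fluorescence from CCF4 substrate cleavage by beta-lactamase reporter, read 2 hrs at RT, measured agonist activity. Compounds were tested with 18 hrs exposure at 37 C. Concentration-response data fitted to Hill equation.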

[6] = qHTS assay for small molecule antagonists of peroxisome proliferator-activated receptor delta signaling (AID 588535; active = well fitted inhibition curve with a large enough effect in the signal ratio, with a control signal flat, not every such curve was filed as active; the % refers to the signal ratio;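 as to max response: cells co-treated with a PPAR-delta agonist as stimulator during compound exposure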); conditions: HEK293T PPARd-UAS-bla, beta-lactamase FRET ratio, 18 h; 460 nm channel
In short: (§1)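 HEK293T PPAR-delta-UAS-bla cells, 4000/well, 2% charcoal/dextran FBS; 5 h 37 C; cpd titration; 18 h 37 C; CCF4 2 h RT; FI 460/530 nm; Hill fit → IC50, efficacy.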

[7] = molecular target: Peroxisome proliferator-activated receptor delta (Homo sapiens) (UniProt Q03181); experiment: as above
In short: as §1

[8] = molecular target: Peroxisome proliferator-activated receptor gamma (Homo sapiens) (UniProt P37231); experiment: qHTS assay for small molecule agonists of peroxisome proliferator-activated receptor gamma signaling (AID 588536; active = well fitted curve in the direction sought with a large enough effect in the signal ratio, with a control signal flat, not every such curve was filed as active; the % refers to the signal ratio)
Peroxisome proliferator-activated receptor gamma (Homo sapiens), sequence (P37231 whole entry, looked up): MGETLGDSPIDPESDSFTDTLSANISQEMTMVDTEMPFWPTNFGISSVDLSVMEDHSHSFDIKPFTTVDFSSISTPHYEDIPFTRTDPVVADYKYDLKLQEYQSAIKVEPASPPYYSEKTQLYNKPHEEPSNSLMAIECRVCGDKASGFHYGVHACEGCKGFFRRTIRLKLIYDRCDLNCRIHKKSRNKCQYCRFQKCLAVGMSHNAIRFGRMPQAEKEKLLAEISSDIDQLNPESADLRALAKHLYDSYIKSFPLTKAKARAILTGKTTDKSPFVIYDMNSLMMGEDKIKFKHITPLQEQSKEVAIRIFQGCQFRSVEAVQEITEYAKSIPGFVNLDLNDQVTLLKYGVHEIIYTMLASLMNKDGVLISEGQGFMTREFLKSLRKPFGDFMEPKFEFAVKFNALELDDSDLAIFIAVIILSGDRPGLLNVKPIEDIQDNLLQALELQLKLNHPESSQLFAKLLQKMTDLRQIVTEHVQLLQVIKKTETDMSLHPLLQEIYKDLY
In short: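 Ratiometric blue/green fluorescence (405 nm excitation; 460 and 530 nm emission) from CCF4-loaded HEK293 reporter cells serves as signal. Exposure to test compounds lasts 16 h at 37 C in medium containing 1% charcoal/dextran-treated serum.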

[9] = molecular target: Peroxisome proliferator-activated receptor gamma (Homo sapiens) (UniProt P37231); experiment: qHTS assay for small molecule antagonists of peroxisome proliferator-activated receptor gamma signaling (AID 588537; active = well fitted inhibition curve with a large enough effect in the signal ratio, with a control signal flat, not every such curve was filed as active; the % refers to the signal ratio;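 also: reporter cells co-stimulated with 50 nM rosiglitazone agonist during compound treatment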)
In short: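 Antagonist mode, beta-lactamase reporter in HEK293; charcoal/dextran FBS 1%; 3000 cells/well, 37 C 6-6.5 h; cpd titration + rosiglitazone 50 nM final, 16 h 37 C; CCF4, 2 h RT; 460/530 nm; Hill fit → IC50, efficacy.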

[10] = molecular target: Vitamin D3 receptor (Homo sapiens) (UniProt P11473); experiment: qHTS assay for small molecule antagonists of vitamin D receptor signaling (AID 588541);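 also: receptor activated by calcitriol during compound treatment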
Vitamin D3 receptor (Homo sapiens), sequence (P11473 whole entry, looked up): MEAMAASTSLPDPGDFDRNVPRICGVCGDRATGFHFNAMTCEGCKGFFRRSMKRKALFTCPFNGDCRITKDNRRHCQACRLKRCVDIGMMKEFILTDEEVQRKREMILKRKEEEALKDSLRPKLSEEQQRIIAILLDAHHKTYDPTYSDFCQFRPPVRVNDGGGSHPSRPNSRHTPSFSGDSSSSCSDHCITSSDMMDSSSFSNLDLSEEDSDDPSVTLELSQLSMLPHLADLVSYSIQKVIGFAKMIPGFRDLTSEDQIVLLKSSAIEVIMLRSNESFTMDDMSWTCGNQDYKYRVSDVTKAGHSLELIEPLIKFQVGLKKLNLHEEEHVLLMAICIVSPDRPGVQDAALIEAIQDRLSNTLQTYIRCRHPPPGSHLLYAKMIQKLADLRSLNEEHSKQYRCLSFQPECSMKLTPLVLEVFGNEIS
In short: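 Antagonist-mode beta-lactamase reporter assay: HEK293T VDR-UAS-bla cells were exposed to titrated compound alongside 1-alpha,25-dihydroxyvitamin D3 at 3 nM final for 16 h. Values were normalized to the 50 nM agonist control and DMSO basal, with IC50 and efficacy from Hill equation fits.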

[11] = molecular target: Vitamin D3 receptor (Homo sapiens) (UniProt P11473); experiment: qHTS assay for small molecule agonists of vitamin D receptor signaling (AID 588543)
In short: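 GeneBLAzer VDR-UAS-bla HEK293T cells in 2% charcoal-stripped FBS medium were dosed with compound titrations for 16 h at 37 °C; CCF4 β-lactamase readout (405 nm ex, 460/530 nm em). EC50 and efficacy from Hill fits, normalized to 50 nM calcitriol (100%) and DMSO (0%).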

[12] = molecular target: Thyroid hormone receptor beta (Homo sapiens) (UniProt P10828); experiment: qHTS assay for small molecule antagonists of thyroid hormone receptor beta signaling (AID 588547; active = well fitted inhibition curve with a large enough effect in the signal ratio, with a control signal flat, not every such curve was filed as active; the % refers to the signal ratio;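 also: cells stimulated with 0.4 nM T3 agonist during compound exposure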); conditions: TR-UAS-bla HEK293, beta-lactamase ratio, antagonist mode, 18 h
Thyroid hormone receptor beta (Homo sapiens), sequence (P10828 whole entry, looked up): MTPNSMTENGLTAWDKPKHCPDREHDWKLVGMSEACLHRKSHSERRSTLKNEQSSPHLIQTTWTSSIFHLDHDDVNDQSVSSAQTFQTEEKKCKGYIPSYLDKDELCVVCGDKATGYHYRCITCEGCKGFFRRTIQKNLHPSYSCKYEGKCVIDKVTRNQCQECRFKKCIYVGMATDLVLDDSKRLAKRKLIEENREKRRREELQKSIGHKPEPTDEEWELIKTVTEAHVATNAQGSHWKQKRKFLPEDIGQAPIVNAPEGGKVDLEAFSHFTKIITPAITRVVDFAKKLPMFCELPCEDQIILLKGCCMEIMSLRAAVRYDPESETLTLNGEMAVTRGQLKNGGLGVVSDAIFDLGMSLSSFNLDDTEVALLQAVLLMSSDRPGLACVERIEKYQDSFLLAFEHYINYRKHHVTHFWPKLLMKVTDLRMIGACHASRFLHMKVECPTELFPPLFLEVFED
In short: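 Inhibition of T3-driven (0.4nM final) beta-lactamase reporter activity was measured over 0.59 nM to 92 uM compound after 18 h at 37 C. The cells were GripTite HEK293 TR-UAS-bla in charcoal/dextran-stripped serum, with CCF4 ratio read-out and IC50 from Hill fits.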

[13] = qHTS assay for small molecule agonists of the antioxidant response element (ARE) signaling pathway (AID 651741; active = well fitted activation curve with a large enough effect in the signal ratio; the % refers to the signal ratio; also: potency is read from the fitted curve at half-maximal effect)
In short: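 Quantitative HTS in HepG2 cells stably expressing an ARE-beta-lactamase reporter; 16 h compound exposure at 37 C, followed by 2 h room-temperature incubation with LiveBLAzer B/G FRET substrate and fluorescence measurement.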

[14] = qHTS assay for small molecule agonists of the antioxidant response element (ARE) signaling pathway measured by Nrf2-dependant transcriptional activity (AID 720636; active = well fitted curve in the direction sought with a large enough effect in the repeat runs; an effect the other way counts as inactive or inconclusive)
In short: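 Nrf2-dependent transcription read as ONE-Glo luciferase signal from ARE-luc HepG2 reporter cells after 16 hr compound treatment at 37 C, 5% CO2, in assay medium with 1% dialyzed FBS.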

[15] = qHTS assay for small molecule antagonists of the retinoid-related orphan receptor gamma (ROR-gamma) signaling pathway - cell viability counter screen (AID 720652; active = well fitted curve in the direction sought with a large enough effect in the repeat runs; an effect the other way counts as inactive or inconclusive;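 also: compound exposure lasted 16 hr before ATP read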)
In short: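 Luminescence from CellTiter-Glo after 30 min at room temperature reported cellular ATP as the cytotoxicity measure. Cells were the CHO reporter line with doxycycline-induced ROR-gamma expression, exposed to compound for 16 hr at 37 C.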

[16] = Cell Viability - LYMP2-004 (AID 966; active = well fitted curve in the direction sought with a large enough effect; an effect the other way counts as inactive or inconclusive;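 also: cells exposed to compound for 24 h; nearly all actives have a fitted effect of over 65% in size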)
In short: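 Cells seeded 2500/well, rested 5 hr at 37 C, dosed across a concentration series, incubated 24 hr at 37 C, then CellTiter-Glo added for 30 min at room temperature and luminescence read. Hill fitting gave AC50.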

[17] = Cell Viability - LYMP2-017 (AID 972; active = well fitted curve in the direction sought with a large enough effect; an effect the other way counts as inactive or inconclusive;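 also: cells exposed to compound for 24 hours at 37 °C; nearly all actives have a fitted effect of over 55% in size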)
In short: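 2500 cells/well, 5 h 37 C; cpd 24 h 37 C in complete medium; CellTiter-Glo, 30 min RT; luminescence (ATP). AC50 via Hill fit, qHTS.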

[18] = qHTS assay for small molecule activators of the nuclear factor-kappa B (NF-kB) signaling pathway (AID 651749; active = well fitted activation curve with a large enough effect in the signal ratio; the % refers to the signal ratio); conditions: NF-kB-bla ME-180 cells, beta-lactamase FRET ratio, 16 h; stronger effect = higher value
In short: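 Readout: beta-lactamase reporter driven by an NF-kB response element, detected fluorescently as loss of FRET. Cells were the ME-180 line, treated 16 hr at 37C with pin-transferred compound.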

[19] = Cellular Toxicity (caspase-3) Mesangial (AID 660; active = well fitted curve in the direction sought with a large enough effect; an effect the other way counts as inactive or inconclusive;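 also: combined caspase 3 and 7 activity read by Caspase-Glo luminescence; cells exposed to compound for 16 h before the caspase read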)
In short: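 Mesangial cells, 1000/well, 5 h settle at 37 °C; compound 16 h, 37 °C; Caspase-Glo 3/7 reagent 20 min RT; luminescence. Norm.: DMSO = 0%, tamoxifen 100 uM = 100%. AC50, Hill fit.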

[20] = molecular target: Estrogen receptor (Homo sapiens) (UniProt P03372); experiment: qHTS assay for small molecule antagonists of estrogen receptor alpha signaling (AID 588513; active = well fitted curve in the direction sought with a large enough effect in the signal ratio, with a control signal flat, not every such curve was filed as active; the % refers to the signal ratio)
In short: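 ER-alpha-UAS-bla GripTite HEK 293 cells in medium with 2% charcoal/dextran-treated FBS were preincubated 4 h at 37 C, dosed with compound (1:2 titration), stimulated with 0.5nM 17-beta-estradiol for 18 h, then read by CCF4 beta-lactamase fluorescence.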

| SMILES | Potency [1] | Potency [2] | activation [3] | outcome [4] | outcome [5] | max response [6] | outcome [7] | outcome [8] | Potency [9] | outcome [10] | outcome [11] | activity change % (negative = inhibition) [12] | Potency [13] | Potency [14] | Potency [15] | Potency [16] | Potency [17] | activation [18] | outcome [19] | Potency [20] |
| --- | --- | --- | --- | --- | --- | --- | --- | --- | --- | --- | --- | --- | --- | --- | --- | --- | --- | --- | --- | --- |
| c1ccc(P(c2ccccc2)c2ccccc2)cc1 | 25.1 µM (active) | inactive | 1.22% (inactive) | inactive | inactive | 58.2% | inactive | inactive | inactive | inactive | inactive | 5.79% (inactive) | 37.6 µM (active) | inactive | inactive | – | – | – | – | – |
| O=c1ccc(=O)[nH][nH]1 | inactive | – | – | – | – | – | – | inactive | inactive | inactive | – | -3.55% (inactive) | – | inactive | inactive | inactive | inactive | -0.7% (inactive) and 1.42% (inactive) | – | – |
| O=S(=O)(O)F | inactive | – | – | – | inactive | 7.1% | inactive | inactive | – | – | inactive | 10% (inactive) | – | inactive | inactive | inactive | – | – | inactive | inactive |
| Nc1c(Cl)cc([N+](=O)[O-])cc1Cl | inactive | inactive | -0.898% (inactive) | inactive | inactive | 8.87% and 11.4% | inactive | inactive | inactive | inactive | inactive | 16.2% (inactive) and 3.97% (inactive) | – | inactive | – | – | – | 0.598% (inactive) and -4.6% (inactive) | – | inactive |
| CNC(=O)O/N=C/C(C)(C)S(C)=O (stereo unspecified) | – | inactive | 15.3% (inactive) and 5.05% (inactive) | inactive | inactive | 8.11% and 9.71% | inactive | inactive | inactive | – | inactive | 6.05% (inactive) and 1.68% (inactive) | – | inactive | inactive | inactive | inactive | -0.721% (inactive) and -0.0233% (inactive) | inactive | – |
| C=CCOCC1CO1 (stereo unspecified) | inactive | inactive | 4.14% (inactive) | inactive | – | – | – | inactive | – | inactive | inactive | – | inactive | inactive | inactive | inactive | inactive | – | inactive | – |
| C=C(Cl)CCl | inactive | inactive | -2.96% (inactive) | inactive | inactive | 15.9% | inactive | inactive | – | inactive | – | – | inactive | inactive | – | – | inactive | 0.174% (inactive) | – | inactive |
| O=[N+]([O-])c1ccccc1O | inactive | – | 0.494% (inactive) | inactive | – | – | – | inactive | inactive | – | – | -16.2% (inactive) | – | inactive | inactive | inactive | inactive | – | inactive | – |
| Clc1cc(Cl)c(Cl)c(Cl)c1 | inactive | inactive | 16.9% (inactive) | – | inactive | – | – | inactive | – | inactive | – | -16.6% (inactive) | – | inactive | inactive | – | inactive | -0.964% (inactive) | inactive | – |
| CCC#N | inactive | – | -7.32% (inactive) | inactive | inactive | -1.4% | inactive | – | – | inactive | inactive | – | inactive | inactive | inactive | inactive | inactive | – | inactive | – |
| N#CC(O)c1ccccc1 (stereo unspecified) | inactive | – | -0.987% (inactive) | inactive | inactive | 6.88% | inactive | – | inactive | inactive | inactive | 8.13% (inactive) | inactive | inactive | – | – | – | 0.595% (inactive) | inactive | – |
